# In PubChem BioAssay (NCATS):
# Records with an inconclusive call do not appear. Values without a mark were called inactive. Activity calls are given as the source filed them. The call rests on the fitted dose curve; in most records, active means well fitted cell-killing curve with a large enough effect; inconclusive means small, poorly fitted or top-dose-only effect, or effect the other way; inactive means no such curve, though single readings can be large or run the other way.
# Test: Quantitative High-Throughput drug screen in 47 multiple myeloma cell lines against the NCATS MIPE library collection: PE2_PLB cell viability assay (AID 1919869); further: nearly all actives have a fitted effect of over 35% in size;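 on viability (% of control): 100% = DMSO-only wells and 0% = cell-free media-only wells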
# Details: PE2_PLB myeloma cells viability, ATP luminescence, 48 h; series mostly up to 45.8 µM; viability (% of control): at the top concentration
# Method in brief: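 Plated at 500 cells per well, myeloma lines received MIPE 4.0 compounds by pin tool. Following 48 h culture at 37 °C, CellTiter-Glo luminescence gave viability relative to DMSO and media-only controls.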
# Potency means the concentration at half of the fitted maximal effect.
SMILES,Potency,viability (% of control) [%]
CCCCCCCCc1ccc(CCC(N)(CO)CO)cc1,8.33 µM (active),
C[C@H](CCC(=O)O)[C@H]1CCC2C3C[C@H](O)[C@@H]4C[C@H](O)CC[C@]4(C)C3CC[C@@]21C (stereo partly specified),,89.1
Oc1cc(-c2nc(-c3ccccc3)[nH]c2-c2ccncc2)ccc1Cl,5.26 µM (active),
C[C@H](CCC(=O)O)[C@H]1CC[C@H]2[C@@H]3[C@H](O)C[C@@H]4C[C@H](O)CC[C@]4(C)[C@@H]3CC[C@]12C,,108
NC[C@H]1O[C@H](O[C@H]2[C@@H](O)[C@@H](O[C@H]3O[C@H](CO)[C@@H](O)[C@H](N)[C@@H]3O)[C@H](N)C[C@@H]2N)[C@H](N)C[C@H]1O,,125
COc1cc2c(Nc3ccc(Cl)c(Cl)c3F)ncnc2cc1OCC1C[C@@H]2CN(C)C[C@H]2C1,1.87 µM (active),
COC(=O)[C@H](CCCN=C(N)N)NS(=O)(=O)c1ccc(C)cc1,,112
C[N+](C)([O-])CCNc1ccc(NCC[N+](C)(C)[O-])c2c1C(=O)c1c(O)ccc(O)c1C2=O,,119
CCOC(=O)[C@H](CCc1ccccc1)N[C@@H](C)C(=O)N1[C@@H](C(=O)O)C[C@H]2CCC[C@@H]21,8.33 µM (active),
C=CCNC1=C2C[C@@H](C)C[C@H](OC)[C@@H](O)[C@@H](C)C=C(C)[C@H](OC(N)=O)[C@@H](OC)C=CC=C(C)C(=O)NC(=CC1=O)C2=O,4.18 µM (active),
CC(C)(O)Cn1c(NC(=O)c2ccc(-c3cn[nH]c3)s2)nc2cc(CN3CCOCC3)ccc21,1.32 µM (active),
